In PubChem BioAssay (NCI):
This is part of a sample that, as a whole, favours compounds with a hit. Of some 83,000 tested, about 20% had one in any assay.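 Results are percent growth after 48 hours of single-concentration exposure. 100 means growth as in untreated cells, lower positive values show inhibition; negative values down to -100 show cell death.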 Activity calls are given as the source filed them. The calls were made as follows: active = growth percent below 10; inactive = the rest.

Legend:
Test in all cases: NCI-60 one-dose screen, 48 h (100 = growth as untreated, 0 = no growth, -100 = all killed)
Settings in all cases: 10 µM unless noted
HCT-15 colon = system: HCT-15 colon
HT29 colon = system: HT29 colon
SNB-19 CNS = system: SNB-19 CNS
U251 CNS = system: U251 CNS
PC-3 prostate = system: PC-3 prostate
SK-MEL-5 melanoma = system: SK-MEL-5 melanoma
UACC-62 melanoma = system: UACC-62 melanoma
LOX IMVI melanoma = system: LOX IMVI melanoma
SK-MEL-28 melanoma = system: SK-MEL-28 melanoma
SK-MEL-2 melanoma = system: SK-MEL-2 melanoma
EKVX NSCLC = system: EKVX NSCLC
SN12C renal = system: SN12C renal
UO-31 renal = system: UO-31 renal
TK-10 renal = system: TK-10 renal
ACHN renal = system: ACHN renal
A498 renal = system: A498 renal
CCRF-CEM leukemia = system: CCRF-CEM leukemia
MOLT-4 leukemia = system: MOLT-4 leukemia
CAKI-1 renal = system: CAKI-1 renal

Measured: growth

C=CCSc1n[nH]c(-c2cccs2)n1
active: SK-MEL-2 melanoma 3.39%
inactive: HCT-15 colon 103% | HT29 colon 102% | SNB-19 CNS 103% | U251 CNS 99.3% | PC-3 prostate 108% | SK-MEL-5 melanoma 104% | UACC-62 melanoma 101% | LOX IMVI melanoma 99.8% | SK-MEL-28 melanoma 129% | EKVX NSCLC 108% | SN12C renal 97.2% | UO-31 renal 118% | TK-10 renal 121% | ACHN renal 105% | A498 renal 101% | CCRF-CEM leukemia 94.6% | MOLT-4 leukemia 99.5%

O=C1/C(=C/c2ccc([N+](=O)[O-])cc2)CN(C(=O)CCN2CCC(=NO)CC2)C/C1=C\c1ccc([N+](=O)[O-])cc1
active: HCT-15 colon -68.4% | HT29 colon -49.7% | SNB-19 CNS -41.6% | U251 CNS -56.8% | PC-3 prostate -34.6% | SK-MEL-5 melanoma -50.5% | UACC-62 melanoma -52.2% | LOX IMVI melanoma -83.3% | SK-MEL-28 melanoma -30.6% | SK-MEL-2 melanoma 2.76% | EKVX NSCLC -31.9% | SN12C renal -17.6% | UO-31 renal -94.9% | ACHN renal -59.2% | CAKI-1 renal -46.3% | A498 renal -3.11% | CCRF-CEM leukemia -13.3% | MOLT-4 leukemia -7.02%

N#Cc1c(-c2ccccc2)cc(-c2ccccc2)n(CC(=O)NO)c1=O
inactive: HCT-15 colon 16.8% | HT29 colon 33.5% | SNB-19 CNS 77% | U251 CNS 52.5% | PC-3 prostate 34.9% | SK-MEL-5 melanoma 14.6% | UACC-62 melanoma 64.5% | SK-MEL-28 melanoma 75.7% | SK-MEL-2 melanoma 34.5% | EKVX NSCLC 41.7% | SN12C renal 47.8% | UO-31 renal 25.2% | TK-10 renal 73.1% | ACHN renal 43.3% | CAKI-1 renal 20.8%
active: LOX IMVI melanoma -90.5% | MOLT-4 leukemia -5.67%

COc1ccc(S(=O)(=O)NCCCNc2nccc(-c3c(-c4cccc([N+](=O)[O-])c4)nc4sccn34)n2)cc1
inactive: HCT-15 colon 30.9% | HT29 colon 31.1% | SNB-19 CNS 74.6% | U251 CNS 71.8% | PC-3 prostate 23.9% | UACC-62 melanoma 10.1% | LOX IMVI melanoma 30.1% | SK-MEL-28 melanoma 61.4% | SK-MEL-2 melanoma 41.4% | EKVX NSCLC 57.2% | SN12C renal 42.8% | UO-31 renal 19.7% | TK-10 renal 89.1% | ACHN renal 33.8% | CAKI-1 renal 34.9% | A498 renal 46.2% | MOLT-4 leukemia 22.5%
active: SK-MEL-5 melanoma -20.5%

O=[N+]([O-])c1cccc(-c2nc3sccn3c2-c2ccnc(NCCCNS(=O)(=O)c3ccc(C(F)(F)F)cc3)n2)c1
inactive: HCT-15 colon 17.6% | HT29 colon 36.8% | SNB-19 CNS 69% | U251 CNS 60.9% | PC-3 prostate 12% | LOX IMVI melanoma 17.6% | SK-MEL-28 melanoma 49.8% | SK-MEL-2 melanoma 25.3% | EKVX NSCLC 38.1% | SN12C renal 35.4% | UO-31 renal 12.5% | ACHN renal 22.6% | CAKI-1 renal 21.1% | A498 renal 25% | CCRF-CEM leukemia 14.5%
active: SK-MEL-5 melanoma -45.5% | UACC-62 melanoma -13.2% | MOLT-4 leukemia 7.2%

CC(=O)OC[C@]12CC[C@H]3[C@@H](C[C@H]4O[C@]45CC=CC(=O)[C@]35C)[C@]1(O)CC[C@@]2(O)[C@@](C)(O)C1CC(C)=C(C)C(=O)O1 (stereo partly drawn)
active: HCT-15 colon 0% | HT29 colon -21.2% | SNB-19 CNS 5.89% | U251 CNS -14.5% | PC-3 prostate 2.94% | SK-MEL-5 melanoma -78.7% | UACC-62 melanoma -71.1% | LOX IMVI melanoma -74.9% | SK-MEL-28 melanoma -49.9% | SK-MEL-2 melanoma -22.6% | EKVX NSCLC -14.1% | SN12C renal -39.2% | UO-31 renal -18.5% | TK-10 renal -55% | ACHN renal -64.1% | A498 renal -76.2% | CCRF-CEM leukemia -8.89% | MOLT-4 leukemia 7.75%

C=C1CCC2C3(C)COC(C)(C)OC3CCC2(C)C1C/C=C1/C(=O)OCC1Oc1ccccc1OC (stereo not drawn)
inactive: HCT-15 colon 43% | HT29 colon 56.4% | SNB-19 CNS 88.7% | U251 CNS 100% | PC-3 prostate 90.5% | SK-MEL-5 melanoma 95.4% | UACC-62 melanoma 80.4% | SK-MEL-28 melanoma 101% | SK-MEL-2 melanoma 95.6% | EKVX NSCLC 96.5% | SN12C renal 84.2% | UO-31 renal 83.5% | TK-10 renal 139% | ACHN renal 79.9% | CAKI-1 renal 90.6% | A498 renal 110% | MOLT-4 leukemia 77.7%
active: LOX IMVI melanoma -3.97%

NC1N=C(SCC(=O)N2CCN(c3cc4c(cc3F)c(=O)c(C(=O)O)cn4C3CC3)CC2)NC(=O)/C1=C/c1ccc(Cl)cc1 (stereo not drawn)
inactive: HCT-15 colon 97.3% | HT29 colon 111% | SNB-19 CNS 99.7% | U251 CNS 99.8% | PC-3 prostate 95.4% | SK-MEL-5 melanoma 102% | UACC-62 melanoma 99.9% | LOX IMVI melanoma 102% | SK-MEL-28 melanoma 110% | SK-MEL-2 melanoma 108% | EKVX NSCLC 92.8% | SN12C renal 99.4% | UO-31 renal 79% | TK-10 renal 107% | ACHN renal 102% | A498 renal 106% | CCRF-CEM leukemia 107% | MOLT-4 leukemia 109%
